In PubChem BioAssay (EPA / NIEHS):
Calls of active or inactive are those of the source. The calls were made as follows: active = hit-call score of the fitted dose curve at least 0.9, where 1 is the maximum; inactive = score below 0.9.

Test: ATG_TA_CIS: Attagene CIS-FACTORIAL HepG2 Assay for human TA Basal Promoter (AID 2282964)
Settings: HepG2 Attagene CIS-factorial TA basal promoter reporter; actives raise or lower the signal
Method in brief: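 Background-control readout: TA basal promoter reporter mRNA, fitted in both directions relative to DMSO. Measured by RT-PCR and capillary electrophoresis 24 hours after treating HepG2 human liver cells transiently carrying multiplexed cis-regulated reporter constructs.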

outcome, inactive:
CC(=O)Nc1ccc(O)cc1
CC(C)CCOCCC(C)C
CCc1ccccc1O
O=P(O)(O)CCC(F)(F)C(F)(F)C(F)(F)C(F)(F)C(F)(F)C(F)(F)F
Nc1ccn([C@@H]2O[C@H](CO)[C@@H](O)C2O)c(=O)n1 (stereo not given in full)
CC1=NN(c2ccccc2)C(=O)C1
O=S(=O)(c1ccc(OCc2ccccc2)cc1)c1ccccc1O
CC(C)C=O
Cc1ccc(S(=O)(=O)O)cc1
Cc1cc(Cc2cc(C)cc(C(C)(C)C)c2O)c(O)c(C(C)(C)C)c1
Cc1ccc(N=Nc2c(O)ccc3ccccc23)c(C)c1
O=C1OC(=O)c2cc(-c3ccc4c(c3)C(=O)OC4=O)ccc21
O=C1c2ccccc2C(=O)c2c(O)c(O)cc(O)c21
CCC(=O)O

AC50, active:
O=C(CCCN1CCC(O)(c2ccc(Cl)cc2)CC1)c1ccc(F)cc1 33.4 µM
